An excerpt weighted towards active compounds, which were near 2.7% of everything screened.
Akt phos inh: blocks phosphorylation of Akt. Neuro2A IGF-stimulated pAkt S473 HTRF, 20 min; active compounds read low. activity change, % for hits at 50 µM. 360,000 tested, 0.32% active; in the data active = activity change below about -80%; inconclusive = mostly about -51% to -80%; note: % is set by controls: 0 for no effect and ±100 for the full control effect
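Single-point screen (50 µM final compound) in Neuro2A cells stimulated 20 min with 6 nM IGF at 37 deg C. After lysis, Ser473-phosphorylated Akt read by HTRF (ex 330 nm, em 615/665 nm) as the 665/615 ratio.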
gsp ag: gsp mutant agonism; gsp mutant cells, cAMP HTRF, 30 min; Potency, µM (titrated, usually from 76.9 µM), for the others: top-dose activation (cAMP increase), most hits filed as activators; 340,000 tested, 0.13% active; AID 624287; active = well fitted activation curve with a large enough effect; inconclusive = small, poorly fitted or top-dose-only effect, or another doubt; inactive = no such curve, though single readings can be large or run the other way; cell line not stated here;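 note: phosphodiesterase inhibitor Ro 20-1724 added with compounds to block cAMP breakdown; potency is the fitted concentration of half-maximal effect; nearly all actives have a fitted effect of over 60% in size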
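Cells stably selected in G418 were plated at 2000/well, grown 16-24 hr, then given compounds in DMSO with the PDE inhibitor […] (300 uM solution added) for 30 min at 37C; cAMP was read by HTRF.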
gsp antag: antagonizes gsp, the McCune-Albright syndrome mutation. gsp-mutant cells, cAMP HTRF, 30 min. Potency, µM (top dose mostly 76.9 µM), without a hit: at the top dose activity change, negative = inhibition, usual class: inhibitors. 340,000 tested, 0.4% active; calls by dose curve; cell line not stated here;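 note: intracellular cAMP measured with PDE inhibitor Ro 20-1724 present during compound exposure; potency is the fitted concentration of half-maximal effect; % is set by controls: 0 for no effect and ±100 for the full control effect; nearly all actives have a fitted effect of over 65% in size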
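Measurement of cellular cAMP by homogeneous time-resolved fluorescence following a 30 min compound exposure at 37C. The PDE inhibitor […] was present throughout; the assay buffer was DPBS with 0.05% BSA and 0.005% Tween 20.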
RXFP1 agonist: RXFP1 (human) receptor agonism; Q9HBX9; HEK293T-RXFP1 cAMP TR-FRET, 30 min; response scale: percent of porcine relaxin response, buffer zero; Potency, µM (titrated, usually from 57.5 µM), for inactives: top-dose activation, actives largely listed as activators; 370,000 tested, 0.3% active; AID 2676; active = well fitted activation curve with a large enough effect; inconclusive = small, poorly fitted or top-dose-only effect; note: potency is the fitted concentration of half-maximal effect; % is set by controls: 0 for no effect and ±100 for the full control effect; nearly all actives have a fitted effect of over 60% in size
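HEK293 cells stably expressing RXFP1, treated 30 min at 37C with compounds plus PDE4 inhibitor Ro 20174; cAMP measured by HTRF TR-FRET. Normalized to buffer and 29 nM porcine relaxin; EC50 by Hill fit.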
RXFP1 antagonist: blocks the human relaxin receptor RXFP1. Q9HBX9. HEK293-RXFP1, relaxin-stimulated cAMP HTRF, 30 min; active compounds read low. activity change, negative = inhibition, % at 57.5 µM. 350,000 tested, 0.59% active. AID 1259400;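 active = activity change of -60% or lower, but not beyond a set lower limit; inconclusive = change between -60% and -40%, or beyond the set limit; inactive = change above -40%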; note: % is set by controls: 0 for no effect and ±100 for the full control effect
ClpP mod: qHTS Assay for Activators of ClpP; ATP-dependent Clp protease proteolytic subunit (Bacillus subtilis (strain 168)), P80244; purified B. subtilis ClpP, FRET peptide cleavage, 20 min; Potency, µM (highest dose often 57.5 µM), without a hit: at the highest dose activity change, negative = active; 340,000 tested, 1.9% active; AID 651965, 2013; active = well fitted falling curve with a large enough effect; inconclusive = small, poorly fitted or top-dose-only effect; inactive = no such curve, though single readings can be large or run the other way; note: potency is the fitted concentration of half-maximal effect; the source files actives as falling curves though it sought activators and does not explain the sign; nearly all actives have a fitted effect of over 65% in size
Target sequence (P80244 whole entry, looked up): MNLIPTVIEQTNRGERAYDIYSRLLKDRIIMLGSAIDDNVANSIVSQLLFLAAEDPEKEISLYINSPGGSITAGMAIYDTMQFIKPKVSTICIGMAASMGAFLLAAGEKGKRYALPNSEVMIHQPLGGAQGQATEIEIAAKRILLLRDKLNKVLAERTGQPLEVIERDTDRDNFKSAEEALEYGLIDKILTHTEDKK
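ClpP 10 microg/mL final, pH 8 Tris/KCl buffer with BSA, glycerol, Tween-20; compound pinned in; FRET-FV substrate; RT 20 min; Ex320/Em430; ΔFRET vs ADEP 5.8 microM, DMSO, no enzyme.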
* = called active by the depositor; [ ] = remark or other dose.

How did COC(=O)c1cc(OC)c(OC)cc1NC(=O)CN1CCCCC1 do in these assays?
Akt phos inh: inactive; gsp ag: 5.0%; gsp antag: 1.3%; RXFP1 agonist: 2.9%; RXFP1 antagonist: -5.0; ClpP mod: -16.0%

What do the screens show for `Cc1cc(C)cc(C(=O)Nc2c(C(=O)Nc3ccccc3F)oc3ccccc23)c1`?
RXFP1 agonist: inconclusive; ClpP mod: 12.6µM*

How did N#Cc1c(NC2CCCCC2)nc(-c2ccco2)c2c1CCCC2 do in these assays?
Akt phos inh: inactive; gsp ag: 11.3%; gsp antag: -3.4%; RXFP1 agonist: 2.8%; RXFP1 antagonist: -9.6; ClpP mod: 7.08µM*

What do the screens show for `Cc1nc2scc(C)n2c(=O)c1S(=O)(=O)N1CCN(c2ccccc2)CC1`?
Akt phos inh: inactive; gsp ag: inconclusive; gsp antag: 16.8%; RXFP1 agonist: 21.6%; RXFP1 antagonist: 4.6

Results for COc1cccc(NC(=O)CCc2nc(-c3ccccc3F)no2)c1 ?
Akt phos inh: inactive; gsp ag: -9.1%; gsp antag: -9.4%; RXFP1 agonist: -1.7%; RXFP1 antagonist: -3.8; ClpP mod: -2.2%

What do the screens show for `CC12CC3CC(C)(C1)CC(C(=O)N1CCCC1)(C3)C2`?
Akt phos inh: inactive; gsp ag: -34.9%; gsp antag: 0.1%; RXFP1 agonist: 2.4%; RXFP1 antagonist: -88.3*

Results for c1ccc(-c2c(-c3ccccc3)n(Cc3ccco3)c3ncnc(NCCCn4ccnc4)c23)cc1 ?
Akt phos inh: inactive; gsp ag: -42.8%; gsp antag: -4.2%; RXFP1 agonist: 4.7%; RXFP1 antagonist: -65.2*; ClpP mod: 25.1µM*

How did COc1ccc(-n2c(=O)c3ccccc3n(CC(=O)NC3CCCC3)c2=O)cc1 do in these assays?
Akt phos inh: -105.2%*; gsp ag: 7.4%; gsp antag: -4.9%; RXFP1 agonist: 0.2%; RXFP1 antagonist: -2.4; ClpP mod: -4.6%

Results for Cc1cccc(C)c1N1C(=O)c2ccccc2NC(=O)C1C(=O)NCCOc1ccccc1 (configuration not stated) ?
Akt phos inh: inactive; ClpP mod: -3.2%

How did C=CC[C@H](CC(=O)NCCO)C(=O)N[C@@H](COC(=O)[C@@H](CC=C)Cc1ccc(F)cc1)Cc1ccccc1 do in these assays?
Akt phos inh: inactive; gsp ag: 5.6%; gsp antag: 1.4%; ClpP mod: 0.5%

Results for CCOC(=O)N1CCN(C(=O)c2cn(C)c(=O)c3c2c2ccccc2n3C)CC1 ?
Akt phos inh: inactive; gsp ag: -38.7%; gsp antag: -2.7%; RXFP1 agonist: 3.6%; RXFP1 antagonist: -16.6; ClpP mod: 14.1µM*

What do the screens show for `COC(=O)c1ccccc1NC(=O)NCc1ccco1`?
Akt phos inh: inactive; gsp ag: 18.3%; gsp antag: 4.4%; RXFP1 agonist: 1.6%; RXFP1 antagonist: 5.0; ClpP mod: 28.2µM*

What do the screens show for `CCOc1cc(S(=O)(=O)NCc2ccccc2)c(OCC)cc1-n1cnnn1`?
Akt phos inh: inactive; gsp ag: -37.0%; gsp antag: -0.7%; RXFP1 antagonist: 7.4; ClpP mod: 31.6µM*

How did CCOC(=O)N1CCC(NC(=O)c2ccc3c(c2)N(Cc2ccc(C)cc2)CCS3)CC1 do in these assays?
Akt phos inh: inactive; gsp ag: 24.7%; gsp antag: -11.8%; RXFP1 agonist: 3.9%; RXFP1 antagonist: 7.4; ClpP mod: 4.7%

Results for O=C(COc1ccccc1C(=O)Nc1ccccc1)NCCCCc1ccccc1 ?
ClpP mod: -11.5%

What do the screens show for `Cc1cccc(OCCOCCSc2ncccn2)c1`?
Akt phos inh: inactive; gsp ag: -36.5%; gsp antag: 8.7%; RXFP1 agonist: -0.1%; RXFP1 antagonist: -4.0; ClpP mod: -0.8%

Results for Cc1cn([C@@H](CCCCNC(=O)OC(C)(C)C)C(=O)NCCCCCCCCCCC(=O)N2CCN(C(=O)OC(C)(C)C)CC2)nn1 ?
Akt phos inh: inactive; gsp antag: 28.2µM*; RXFP1 agonist: 0.0%; ClpP mod: 1.1%

Results for CCOc1ccc(/C(O)=C2/C(=O)C(=O)N(CCOCCO)C2c2cccnc2)cc1 (configuration not stated) ?
Akt phos inh: inactive; gsp ag: 12.6µM*; gsp antag: 18.3%; RXFP1 agonist: inconclusive; RXFP1 antagonist: 41.8; ClpP mod: -17.0%

Results for c1ccc(-c2oc3ncnc(NCCN4CCOCC4)c3c2-c2ccccc2)cc1 ?
Akt phos inh: inactive; gsp ag: 1.3%; gsp antag: -18.5%; RXFP1 agonist: 0.1%; RXFP1 antagonist: -1.7; ClpP mod: 15.8µM*

Results for CCN(CC)CCCNc1ccc2ncn3c4ccc(O)cc4c(=O)c1c23 ?
Akt phos inh: inactive; gsp ag: 11.2µM*; gsp antag: inconclusive; RXFP1 antagonist: -21.2; ClpP mod: 0.7%

How did CN(Cc1ccccc1)S(=O)(=O)c1ccc(NC(=O)C2CCCCC2C(=O)O)cc1 (configuration not stated) do in these assays?
Akt phos inh: inactive; gsp ag: 2.7%; gsp antag: 14.4%; RXFP1 antagonist: -1.5; ClpP mod: 0.1%

Results for Fc1ccc2[nH]c3c(NCc4ccco4)ncnc3c2c1 ?
ClpP mod: 4.3%

Results for CCOc1ccccc1C(=O)Nc1c(C(=O)Nc2ccc(F)cc2)oc2ccccc12 ?
RXFP1 agonist: 2.8%; ClpP mod: 31.6µM*

Results for N#Cc1nc(-c2ccc(OCc3ccccc3)cc2)oc1NCc1ccco1 ?
Akt phos inh: inactive; gsp ag: 2.1%; gsp antag: 5.4%; RXFP1 agonist: 4.8%; RXFP1 antagonist: -5.1; ClpP mod: 10µM*

What do the screens show for `CCOc1ccc(CCNC(=O)c2ccc3c(c2)N(Cc2ccccc2)C(=O)c2ccccc2S3=O)cc1OCC` (configuration not stated)?
RXFP1 agonist: 2.4%; ClpP mod: -2.0%

Results for CCn1c(SCc2ccc(C)cc2)nnc1C1CCN(S(=O)(=O)c2ccc(OC)cc2)CC1 ?
Akt phos inh: -129.8%*; gsp ag: -21.2%; gsp antag: -21.8%; RXFP1 agonist: 0.9%; RXFP1 antagonist: -4.8; ClpP mod: 0.1%
